Data taken from the supplement of paper PMC6555819.

System: RARa homodimer (NR concentration 270 nM)
Assay: PBM binding z-score (relative to random genomic background probes); higher = stronger binding; sequences stand for … in GC…GCGATTGACAGCGTAGAATGAAGG
Summary of the method: (§1)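 For binding z-scores, the reference was random background probes on custom Agilent 4×180K protein-binding microarrays. These arrays were incubated 1 h with ligand-free nuclear receptor dimers in PBS pH 7.4, 2% milk, 0.02% Triton X-100, 1 mM DTT, 0.2 mg/mL BSA and 0.4 mg/ml salmon testes DNA. Fluorescence was scanned after antibody detection of each partner (one per run) and regression-normalized.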

Row | Sequence | PBM binding z-score
1 | CCTTACGGGACACTGACAGGTTATAGCATTTGGA | 0.647
2 | AGAACGAGGGCAATGAGTTGAGAGCACGGGTGGC | -0.276
3 | CCTGCTAGGTCAATGGTCGGCTAAAGCAGCTCGC | 0.0604
4 | CCGACTGGGGCTAAGGTTACCATACTCAGTACGA | -0.0476
5 | CTTCCAAGGTCAATGCTAGGTCAGTGAAAGCATT | 0.988
6 | CATACTGGGCCAAAGGTCATTGATTCCAATGCTC | 1.82
7 | AGAACGAGGGCACGCTGAGTTGCTAGCAGAGTAG | -0.905
8 | CCTCGGAGGACCACAGGAGGTCAGAGCTGCCAGA | 0.245
9 | AGTCAAAGTTCAGGACGAGGTTACGTAAAGCACG | 1.13
10 | TCTAGTTGGTCACGGACGTCACACACGACGGGTA | 0.469
11 | TAGCCTAGGTCATTGCGCCAGTATAGTACGCATC | -0.455
12 | TCTTTTAGATCAAGCAGGTTAAGAAAGCCTGAGT | -0.0558
13 | CATACAGGGTCAGCTAGGCCACAGTAGGGACGGC | 0.445
14 | GCTAGTTGGTCAGTAAAAGGTCACACGCCGGTCG | 1.93
15 | ACAGACAAGTGAGTGAAGGTAACTCAGCTGGACG | -0.707
16 | CCTACTGGGCCATTCAGAGGTCTTTGATCATATG | -0.345
17 | CCGACTGGGGTAGAAAGGTTACCATACCATCCGG | 0.375
18 | CCGACTGGGGCATAAGGTTAGCATAAGCCAGCCC | -0.345
19 | CGTCAAAGTTCCACTAAGGTAACGTAAAGCACGC | 0.139
20 | CCGACTGGGGCAGATAGGTTACCATACCATCCGG | -0.193

Row | Sequence | PBM binding z-score
21 | CATACAGGGTCAGCTAGGCGAGAGTAGGGACGGC | 0.266
22 | GGAACGAGGGCAAGTTGATCGCAGAGTTTGATGG | -0.361
23 | ACAGACAGGTGATGAAGCTAACTCAGGCTATCAT | -0.315
24 | GCATATAGGTAATACAAGGTAAAAGTCCGATTGT | 0.741
25 | TCTGGGAGGACACGAAAGGTCAGAGCTCGACATC | 1.17
26 | CCGACTGGGGCAAAGTTACCATAACGCACAGCCA | -0.168
27 | AGAATGAGGTTAAGATGAGGGAAACAGAATACAT | 0.74
28 | ATATGTAGATTATCGGGTCATTCAGTTTGCGCAT | 0.767
29 | TCATATTGGTAAAGGTGAAAGTCGAACGATATGA | 0.406
30 | TCTCGGAGCACACGAAGGTCAGAGCTTTCCAGAG | -1.5
31 | CAAACTAGGTCAAGAGATCAAAGTCCGCTTCCCG | 0.821
32 | ATCGAAAGGTCGAGGGTGAGTATACCCACCCGAA | 0.53
33 | CAGCCTAGGTCAGGGCCAGTATTGGAGGAACGTT | -0.698
34 | ATCGAAAGGTCGAAGGTGAGTGTACCCACCCGAA | -0.116
35 | CGAACTAGGTTAAGGACAGTGAATCTCCGCACGC | -0.21
36 | TCATATAGGTAATACAGGTGAAAGCCGGCATCTA | 0.756
37 | CCTGCTAGGTCATCGTCAGCTAATCTACAGTATG | -0.471
38 | TCTTGGAGATCAACAGGAGGTTAAGAAAGATCGA | -0.417
39 | GCGACTGGGGCAAAGCAGGTTACCATAAGGTTGG | -0.818
40 | TAGCCTAGGTCATGGACCAGTATACCACGCGAAC | -0.128

System: RARb:RXRa (NR concentration 270 nM, RXRa partner concentration 90 nM)
Assay: as above
Summary of the method: as §1

Row | Sequence | PBM binding z-score
41 | CCTTACGGGACACTGACAGGTTATAGCATTTGGA | 0.42
42 | AGAACGAGGGCAATGAGTTGAGAGCACGGGTGGC | 2.05
43 | CCTGCTAGGTCAATGGTCGGCTAAAGCAGCTCGC | 3.73
44 | CCGACTGGGGCTAAGGTTACCATACTCAGTACGA | 1.12
45 | CTTCCAAGGTCAATGCTAGGTCAGTGAAAGCATT | 5.2
46 | CATACTGGGCCAAAGGTCATTGATTCCAATGCTC | 4.71
47 | AGAACGAGGGCACGCTGAGTTGCTAGCAGAGTAG | 2.43
48 | CCTCGGAGGACCACAGGAGGTCAGAGCTGCCAGA | 2.18
49 | AGTCAAAGTTCAGGACGAGGTTACGTAAAGCACG | 4.46
50 | TCTAGTTGGTCACGGACGTCACACACGACGGGTA | 1.57
51 | TAGCCTAGGTCATTGCGCCAGTATAGTACGCATC | 3.7
52 | TCTTTTAGATCAAGCAGGTTAAGAAAGCCTGAGT | 0.269
53 | CATACAGGGTCAGCTAGGCCACAGTAGGGACGGC | 4.17
54 | GCTAGTTGGTCAGTAAAAGGTCACACGCCGGTCG | 4.53
55 | ACAGACAAGTGAGTGAAGGTAACTCAGCTGGACG | -0.0703
56 | CCTACTGGGCCATTCAGAGGTCTTTGATCATATG | 0.306
57 | CCGACTGGGGTAGAAAGGTTACCATACCATCCGG | 1.72
58 | CCGACTGGGGCATAAGGTTAGCATAAGCCAGCCC | 1.12
59 | CGTCAAAGTTCCACTAAGGTAACGTAAAGCACGC | 0.704
60 | CCGACTGGGGCAGATAGGTTACCATACCATCCGG | 0.804

Row | Sequence | PBM binding z-score
61 | CATACAGGGTCAGCTAGGCGAGAGTAGGGACGGC | 4.04
62 | GGAACGAGGGCAAGTTGATCGCAGAGTTTGATGG | 2.51
63 | ACAGACAGGTGATGAAGCTAACTCAGGCTATCAT | -0.112
64 | GCATATAGGTAATACAAGGTAAAAGTCCGATTGT | -0.207
65 | TCTGGGAGGACACGAAAGGTCAGAGCTCGACATC | 4.34
66 | CCGACTGGGGCAAAGTTACCATAACGCACAGCCA | 0.462
67 | AGAATGAGGTTAAGATGAGGGAAACAGAATACAT | 1.95
68 | ATATGTAGATTATCGGGTCATTCAGTTTGCGCAT | 1.85
69 | TCATATTGGTAAAGGTGAAAGTCGAACGATATGA | 1.94
70 | TCTCGGAGCACACGAAGGTCAGAGCTTTCCAGAG | 2.39
71 | CAAACTAGGTCAAGAGATCAAAGTCCGCTTCCCG | 3.92
72 | ATCGAAAGGTCGAGGGTGAGTATACCCACCCGAA | 4.09
73 | CAGCCTAGGTCAGGGCCAGTATTGGAGGAACGTT | 3.35
74 | ATCGAAAGGTCGAAGGTGAGTGTACCCACCCGAA | 3.86
75 | CGAACTAGGTTAAGGACAGTGAATCTCCGCACGC | 1.47
76 | TCATATAGGTAATACAGGTGAAAGCCGGCATCTA | 0.757
77 | CCTGCTAGGTCATCGTCAGCTAATCTACAGTATG | 4.03
78 | TCTTGGAGATCAACAGGAGGTTAAGAAAGATCGA | 0.374
79 | GCGACTGGGGCAAAGCAGGTTACCATAAGGTTGG | 0.93
80 | TAGCCTAGGTCATGGACCAGTATACCACGCGAAC | 3.77
